Shiga toxin inh: Shiga toxin inhibition; inhibition, % at 38.7 µM; AID 2315; Vero cells, Shiga toxin protein synthesis inhibition reporter; 290,000 compounds, 9.2% hits; in the data active = inhibition mostly above about 28%, no sharp cut-off; inactive = mostly below about 43%; also: 0% is about no effect
NS1 function inh: blocks influenza NS1 protein function | Potency, µM (titrated, usually from 46.1 µM), for the others: at the top dose activity, positive = more growth | 270,000 compounds, 0.4% hits | AID 2326; calls by dose curve; also: potency is read from the fitted curve at half-maximal effect; actives are rising curves; nearly all actives have a fitted effect of over 50% in size
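A cell-based growth assay was used: compounds that relieve NS1-induced slow growth of budding yeast raise OD600. Assay medium was yeast nitrogen base with ammonium sulphate and -URA supplement, pH 6.0, with 2% galactose.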
TbPYK inhibitor: inhibitors of Trypanosoma brucei pyruvate kinase. Q57TT1. TbPYK enzyme, Kinase-Glo Plus ATP luminescence, 45 min. Potency, µM (series often up to 76.8 µM), without a hit: at the top dose activity, negative = inhibition, most hits filed as inhibitors. 410,000 compounds, 0.12% hits. AID 624173; also: potency is read from the fitted curve at half-maximal effect; % is scaled to controls: 0 for no effect and ±100 for the full control effect; nearly all actives have a fitted effect of over 50% in size
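Assay buffer: 50 mM TEA pH 7.2, 100 mM KCl, 10 mM MgCl2, 0.05% BSA, 0.01% Tween-20. Pyruvate kinase from T. brucei plus substrate met compound, then ADP (130 uM final). Luminescence was read post 45 min RT.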
Cycloheximide cs: counter-screen for Shiga toxin inhibitors: cycloheximide protein synthesis inhibition; cell reporter, cycloheximide protein synthesis inhibition counterscreen; max response, %; 300,000 compounds, 12% hits; AID 2314; in the data active = max response mostly above about 13%, no sharp cut-off; inactive = mostly below about 14%; also: read at 38.3 µM for the half of the compounds with a filed dose; 0% is about no effect
SARS PLP yeast: SARS-CoV PLP inhibition in yeast. S. cerevisiae expressing SARS-CoV PLpro, growth rescue. Potency, µM (doses to about 32.9 µM), for inactives: at the highest dose activity, positive = growth rescue, most hits filed as activators. 330,000 compounds, 0.19% hits. AID 485353; calls by dose curve; also: potency is read from the fitted curve at half-maximal effect; 0% is about no effect; nearly all actives have a fitted effect of over 55% in size
LmPK inh: LmPK (Leishmania mexicana) enzyme inhibition. Potency, µM (titrated, usually from 57.5 µM), for the others: at the top dose activity change, negative = inhibition, most hits filed as inhibitors. AID 1721. Q27686. 290,000 compounds, 0.37% hits. purified LmPK, Kinase-Glo ATP luminescence, 1 h; also: potency is read from the fitted curve at half-maximal effect; % is scaled to controls: 0 for no effect and ±100 for the full control effect
Target sequence (Q27686 whole entry, looked up): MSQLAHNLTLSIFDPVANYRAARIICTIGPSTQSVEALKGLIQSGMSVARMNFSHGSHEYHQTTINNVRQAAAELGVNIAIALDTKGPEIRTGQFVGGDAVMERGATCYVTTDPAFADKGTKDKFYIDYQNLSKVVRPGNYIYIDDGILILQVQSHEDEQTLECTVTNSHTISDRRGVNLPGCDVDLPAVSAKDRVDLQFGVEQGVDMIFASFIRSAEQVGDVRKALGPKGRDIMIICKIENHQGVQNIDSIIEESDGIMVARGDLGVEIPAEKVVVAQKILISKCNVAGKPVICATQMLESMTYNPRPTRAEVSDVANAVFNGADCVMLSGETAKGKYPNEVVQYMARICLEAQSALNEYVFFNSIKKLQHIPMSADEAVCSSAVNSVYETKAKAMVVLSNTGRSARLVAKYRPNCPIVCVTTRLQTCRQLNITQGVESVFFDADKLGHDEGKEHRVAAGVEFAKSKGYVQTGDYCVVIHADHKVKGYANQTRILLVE
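ATP generated from ADP (0.1 mM) and PEP (0.5 mM) by 0.1 nM LmPK over 1 h at room temperature (pH 7.2 imidazole buffer) was detected by coupled luciferase luminescence. Values were normalized to uninhibited and no-enzyme wells.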
Starred values were filed as active, the others as inactive; ? = inconclusive; . = no result shown; + = active, no number; [ ] = dose if it differs, or a comment. Only a selection was taken, and hits are over-represented in it overall. Unless noted, calls follow the shape of the dose curve; as a rule, active = well fitted curve in the direction sought with a large enough effect; inconclusive = small, poorly fitted or top-dose-only effect, or another doubt; inactive = no such curve, though single readings can be large; an effect the other way counts as inactive or inconclusive.

SMILES | Shiga toxin inh | NS1 function inh | TbPYK inhibitor | Cycloheximide cs | SARS PLP yeast | LmPK inh
CC1=C/C(=C\c2ccc(Br)o2)C(=O)O1 | -6.5 | 3.7% | -21.1% | -0.1 | 2.9% | 8.5%
Cc1ccc(-c2cc(C(F)F)nc(NCc3cccs3)n2)cc1 | 8.6 | -8.4% | 12.7% | -0.5 | -19.4% | -1.3%
O=C(CC1CCCCC1)NCCOc1ccccc1 | 50.2* | 2.5% | -15.9% | 9.7* | 29.7% | 0.0%
CC(C)c1nnc(NC(=O)CS(=O)(=O)c2ccccc2)s1 | -5.7 | -4.1% | 0.0% | -4.1 | -0.4% | 0.1%
CC1CC1C(=O)OCC(=O)Nc1cccc([N+](=O)[O-])c1 (centres undefined) | 65.0* | 6.2% | 7.4% | 32.1* | 3.3% | -0.2%
CC(=O)COc1ccc2c3c(c(=O)oc2c1C)CCCCC3 | 63.7* | -2.1% | 3.6% | 18.9* | -2.1% | -0.8%
O=C(Nc1ccc(S(=O)(=O)NCc2cccnc2)cc1)c1ccccc1Cl | -12.7 | 1.0% | -9.7% | -1.7 | -7.1% | 0.4%
CC(C)(C)NC(=O)Cn1cc(S(=O)(=O)Cc2ccc(F)cc2)c2ccccc21 | . | . | 0.6%[15.4 µM] | . | . | .
CCC(=O)N/C(N)=N/c1nc2ccccc2o1 | 85.4* | -43.8% | -7.3% | 61.0* | -2.5% | -9.0%
COc1cc(NC(=O)c2ccccc2Cl)ccc1NC(=O)c1cccs1 | 105.0* | . | -1.3% | 45.6* | 0.1% | 7.1%
COc1ccc2c(c1OC)C(=O)OC2Nc1nc(-c2ccc(-c3ccccc3)cc2)cs1 (centres undefined) | 120.7* | -23.4% | -0.8% | 80.2* | -85.0% | -0.4%
CCOC(=O)C1(Cc2cccc(OC)c2)CCCN(C(=O)c2cc(CC(C)C)[nH]n2)C1 (centres undefined) | 86.6* | -8.5% | -4.2% | 53.2* | -1.3% | -0.5%
Cc1nnc(NC(=O)c2nc(SCc3ccccc3F)ncc2Cl)s1 | . | . | 0.1% | . | . | .
O=C(NC(=S)NCCN1CCOCC1)c1ccc(F)cc1 | 43.6* | 1.1% | 13.3% | -2.3 | -0.5% | -10.3%
COc1ccc([C@H]2C[C@@H](O)[C@H](n3cc(C4CC4)nn3)CN2Cc2cccs2)cc1 | . | . | -2.6% | . | . | .
Cc1cccc(CNc2ccc(S(=O)(=O)N3CCCCC3)cc2)c1 | . | . | -16.3% | . | -1.1% | .
COc1ccc(C(C[N+](=O)[O-])c2c(C)cc3ccccn23)cc1 (centres undefined) | -2.5 | . | -5.2% | 12.8 | -0.4% | -0.2%
O=c1c(Cl)c(N2CCOCC2)cnn1-c1nc2ccccc2[nH]1 | 73.4* | . | -9.6% | 24.2* | -2.3% | ?
CNC(=O)Nc1ccc(C2SCCS2)cc1 | 27.1 | 0.9% | 2.4% | 17.3* | 0.2% | -0.4%
COc1ccc(-c2cc(C(=O)NC3CCCC3)c3ccccc3n2)cc1OC | . | . | 1.4% | . | . | .
CCOc1ccc(-c2c(=O)n(OCC)c3ccccc3[n+]2[O-])cc1 | 25.5 | -3.5% | -3.4% | 23.5* | -0.6% | -7.5%
CC(=O)NC[C@@H]1CN(c2ccc(N3CCOCC3)c(F)c2)C(=O)O1 | . | . | -5.9% | . | . | .
CC(=O)Nc1ccc(NC(=O)C(C)OC(=O)/C=C/c2cccs2)cc1 (centres undefined) | -4.5 | . | -2.5% | 4.5 | 0.2% | 1.4%
CCc1c(C(=O)Nc2ccc(C)c(C)c2)[nH]c(C)c1C(C)=O | 83.6* | -5.0% | -7.2% | 40.0* | -6.7% | -2.3%
COc1ccc(NC(=O)C2CCN(S(=O)(=O)c3c(C)noc3/C=C/c3ccco3)CC2)cc1 | . | . | 4.0% | . | . | .
SMILES | Shiga toxin inh | NS1 function inh | TbPYK inhibitor | Cycloheximide cs | SARS PLP yeast | LmPK inh
O=C1NC(=S)S/C1=C1\Sc2ccccc2N1CCCS(=O)(=O)O | -2.5 | -1.9% | 0.3% | -2.4 | 12.8% | 15.8µM*
O=C(O)Cn1c(=O)c(F)cn(C2CCCO2)c1=O (centres undefined) | -6.0 | -0.1% | 6.4% | -4.9 | 3.4% | 3.5%
COc1ccccc1CNC(=O)c1ccc(-c2nc(CS(=O)(=O)c3ccc(C)cc3)c(C)o2)cc1 | . | . | -0.2% | . | . | .
Cc1cc([N+](=O)[O-])ccc1NC(=O)CSc1nncn1-c1ccccn1 | 9.4 | 14.4% | 4.0% | -4.1 | 2.3% | -2.9%
COc1ccc(CN(C)Cc2c(O)ccc3cc(Br)ccc23)cc1OC | -7.9 | 22.5% | -1.6% | -4.6 | -0.3% | 3.8%
C/C(=N\NC(=O)c1c(Cl)cnn1C)c1ccc(NC(=O)c2ccncc2)cc1 | 15.7 | 15.7% | 2.6% | 15.6* | 14.9% | -3.3%
CCCCN(CC)CCCNC(=O)CS(=O)(=O)Cc1nc(-c2ccc(C)cc2)oc1C | . | . | 6.3% | . | . | .
COCCNC(=S)N1CCN(c2nc(-c3ccc(Cl)cc3)cs2)CC1 | 13.3 | 2.3% | -4.6% | -2.0 | 1.7% | 5.6%
Cc1cc(C)cc(OCC(=O)Nc2ccc3c(c2)OCO3)c1 | 15.9 | -3.4% | -17.9% | 16.1 | -1.1% | -2.6%
CCn1cc(Br)c(C(=O)Nc2cccc(SC)c2)n1 | + | -10.7% | 0.4% | 32.4* | -8.7% | -0.3%
Cc1ccc(N=C(c2cccs2)N2CCOCC2)cc1 | 59.1* | 0.9% | -18.7% | 14.6* | -1.4% | -1.9%
COc1ccc(Cc2c(-c3cccc(Cl)c3)nc3c(C)cc(Br)cn23)c(C)c1 | . | . | 1.0% | . | . | .
Cc1noc(C)c1COc1ccccc1C(=O)NC1CCC(C)CC1 (centres undefined) | 55.2* | -13.1% | 3.6% | 26.9* | -8.0% | -2.8%
Cc1cc(Cl)ccc1OCc1cc(=O)n2c3c(sc2n1)CCCC3 | . | . | -2.2% | . | . | .
CCN(CC)C(=S)SCC(=O)Nc1ccc(S(N)(=O)=O)cc1 | -11.9 | . | -1.8% | -1.9 | 0.3% | 3.1%
CCCCSc1n[nH]c(N)n1 | 2.7 | -1.9% | -9.7% | 12.7 | 13.9% | -0.9%
CCOC(=O)C(C)NC(=O)c1cn(-c2ccc(OC)cc2)c(=O)c2ccccc12 (centres undefined) | -6.7 | 1.5% | -3.9% | -2.3 | -2.4% | -0.8%
COC(=O)C[C@H]1c2ccccc2[C@H]2C(=C[C@@H](C)[C@H]3C(=O)N(O)C(=O)[C@H]32)N1C(=O)OC | . | . | . | . | . | -3.6%[11.5 µM]
O=[N+]([O-])c1ccc(-c2cn3ccccc3n2)cc1 | . | . | -7.0% | . | . | .
COc1ccc(OCC(=O)Nc2nccs2)cc1 | 6.4 | -6.7% | -25.2% | 12.3 | -1.7% | 25.1µM*
Cc1ccc(C(=O)NC(C)C2CC3CCC2C3)cc1 (centres undefined) | . | . | -2.5% | . | . | .
Cc1ccc(C2=NN(C(=O)c3ccco3)C(O)(C(F)(F)F)C2)cc1 (centres undefined) | 37.1* | -5.1% | -1.6% | 13.7* | -3.4% | 12.9%
Cn1ncc(Cl)c1C(=O)Nc1ccncc1 | -3.4 | 9.9% | 2.4% | -1.1 | 15.6% | 4.6%
CCOC(=O)c1c(NC(=O)Cc2coc3cc(C)ccc23)sc2c1CCCC2 | . | . | -7.2% | . | . | .
OC(CCc1cccc(Cl)c1)c1cccs1 (centres undefined) | 44.4* | 2.1% | 4.2% | 34.6* | -3.3% | -8.0%
COc1ccccc1OC(=O)c1ccc2nsnc2c1 | 14.7 | -1.4% | -1.3% | 9.9* | -11.0% | 0.2%
CC(C)CNC(=S)NC(=O)c1ccc(F)cc1 | 118.2* | -5.4% | -7.6% | 61.7* | ? | -6.7%

Screening data: PubChem BioAssay, National Center for Advancing Translational Sciences (NCATS)
